In all, about 59,000 sequences were measured (the read-out: median about -0.00055, lowest 2% from about -2 on). The entries come from a sample that favours the lowest values as a whole.
Experiment: Identification of proteins required for the processing of the EWS-FLI1 nascent transcript;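 note: robust z of luciferase light less the median z of siRNAs with the same seed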
Conditions: TC32 Ewing sarcoma NR0B1-luc vs CMV-luc (EWS-FLI1 target promoter against control promoter), 48 h; screened at 20 nM (by protocol)
Method in brief: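 Parallel TC32-NR0B1-luc and TC32-CMV-luc reverse transfections with 20 nM siRNA in RPMI-1640/10% FBS, luciferase measured 48 h later. Seed-adjusted z-scores from normalized, z-score-MAD transformed data; AllStars negative and siGL4 controls on each plate.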
In the case of AAAGGAAAAACCUAUUUUC against LOC728254, the seed-corrected z-score is reported as 0.573.
Work on AAAGCUUCCCUCAACUUGC against TAS2R9 yielded a seed-corrected z-score of -0.00509.
Work on UCUUCGUCCACUCUGAAUC against NMU yielded a seed-corrected z-score of -2.29.
Sequence UUCGAUGUCACAGGUCUGC against RGS14 has a seed-corrected z-score of -0.247.
UUCGAGACGAUUUCCAGUG against CMIP showed a seed-corrected z-score of -2.27.
For UAUUAUCAAUGGUCCAGGG against AAGAB, the seed-corrected z-score was 0.496.
UCUGUUUUCAGGUGCAUCC against AHRR gave a seed-corrected z-score of -0.835.
UUCUGAUCAAGGCUAGACC against SHROOM3 gave a seed-corrected z-score of -0.584.
For UCUAUGUCUCAGGUACUGC against CCDC15, the seed-corrected z-score was 0.12.
UAAUUGUCAUUACUAAGUG against SLC17A6 showed a seed-corrected z-score of -0.508.
For UACACUAGCAGUGACCAUG against MBOAT1, the seed-corrected z-score was 0.0459.
UGGUUGAUUAGUAAAGCAC against C10orf113 showed a seed-corrected z-score of -0.339.
For AAUGCGAUUAUUGUCUGUC against CCT3, the seed-corrected z-score was 0.0264.
In the case of GAAUGUAGCAAAUGAGUCG against MT1H, the seed-corrected z-score is reported as 0.588.
Work on UAACCUAUCAUAUUGGUAG against DDX17 yielded a seed-corrected z-score of 0.216.
Work on AAAAGAACCUCCAACAAUC against COX16 yielded a seed-corrected z-score of -2.
For UUAGCUGCAUCCUUGCUGG against CELSR3, the seed-corrected z-score was -2.13.
With UCUUACAUAGGUAAUUGCC against AGTR1 the seed-corrected z-score was -0.402.
In the case of AAAGUGAUUCCCACAGCUG against CCS, the seed-corrected z-score is reported as 1.5.
Sequence UAGAUCUUUCCUCUGGUGG against FAM132B has a seed-corrected z-score of -0.705.
Sequence UCAGGAUAUAGUUUAGGAC against TMEM144 has a seed-corrected z-score of 0.846.
UCUACUGUCAUUGAGACCA against SNRPB showed a seed-corrected z-score of -2.67.
Work on AUUGCAGUCACGAUGAUGG against OR52I2 yielded a seed-corrected z-score of -1.16.
Work on UUAGAAGCCCGCGUGAUGU against HS6ST3 yielded a seed-corrected z-score of 0.236.
UGCUGUAAUGAUGUACUCC against KIAA1549 showed a seed-corrected z-score of -1.71.
UAUGUAGCAAAUCACAGUA against TMEM39A showed a seed-corrected z-score of 0.421.
With UUGAAGUUUGGAUAUUACC against GABPB2 the seed-corrected z-score was -0.668.
UCCAUGAGCGCAAUCAUGC against CAPN3 gave a seed-corrected z-score of 0.116.
UCGCUAUCCAUAUCAGAGG against GOLGA4 showed a seed-corrected z-score of 1.24.
In the case of UUACUGACGACAUCAUUCC against PRPF40A, the seed-corrected z-score is reported as -0.273.
With UAUCUUCACUGAAUUGACC against ARL8B the seed-corrected z-score was 0.269.
UAAAAUAUCAAGCGAAUCA against LOC399886 showed a seed-corrected z-score of 0.0836.
Sequence AUGAUGCUAGGGUCGGUGC against E2F2 has a seed-corrected z-score of -0.689.
Work on ACACUGUAAAGCUCGGUGC against LARP1 yielded a seed-corrected z-score of 0.106.
UUUCCUGCACCCAUAAGUC against C11orf58 gave a seed-corrected z-score of -0.0639.
UGGGUGUUCAUGACCUGCC against LMF1 gave a seed-corrected z-score of -2.6.
GAUGCUACGAUACCAGCCA against LYPLA2P2 showed a seed-corrected z-score of 1.26.
GAUGGAGGUGCCAUGGUUG against ZSWIM3 gave a seed-corrected z-score of -0.304.
For UGAGGGUUGAGUGUAAGUC against FUK, the seed-corrected z-score was -0.673.
With UGACUGUAAACAGAGGCGG against SSR4 the seed-corrected z-score was -0.396.
UAAGUUGCGAGCGUAGUGG against GAL3ST4 showed a seed-corrected z-score of -3.11.
UAACACUUUCAUUCCUGUC against FAM86B1 gave a seed-corrected z-score of -1.15.
AUGUUUUUCAAGUAGCUUC against CDRT4 gave a seed-corrected z-score of -1.38.
For ACAAUAAUUAAGACAUUGC against OR4K1, the seed-corrected z-score was 0.433.
Work on UCUGUCUUCCCAUAGGAUG against LOC440040 yielded a seed-corrected z-score of -2.05.
In the case of UCUUCGUUCUUGUCGAUCU against MED15, the seed-corrected z-score is reported as 2.07.
UUGGAUCCAGUUGAUAACG against EPCAM gave a seed-corrected z-score of 0.867.
For UUUGAGUACUCCAAGAUGU against C20orf96, the seed-corrected z-score was 0.627.
Work on UAGCGAAUCUGUAAGCUGC against MLLT10 yielded a seed-corrected z-score of -0.471.
UAUGUUGUGCGGCUCUCCC against SOX15 showed a seed-corrected z-score of -2.31.
AAAGCGACACUUAUCACCC against WRB showed a seed-corrected z-score of 0.538.
Sequence AUAGAGGUGAGGGUCAUGC against TGFBI has a seed-corrected z-score of -2.38.
UUUUCGGCGUGUAUCCUCG against CHMP1B gave a seed-corrected z-score of -0.617.
For AAAAGACAUACAUGAAGAC against GJB1, the seed-corrected z-score was -0.779.
Sequence UACGAAUCAAACCAAGAUC against RASGRP3 has a seed-corrected z-score of -0.4.
UUCGUGUAGACUGACCUUC against LRCH1 showed a seed-corrected z-score of -9.4.
For CGCGUACUGACGGAAACAC against RPS29P3, the seed-corrected z-score was 0.649.
Sequence UCAAAGUCGAUUUCAAUCU against BRD4 has a seed-corrected z-score of -2.4.
In the case of UAAGGUCCCAGAAAGGCCU against ZP4, the seed-corrected z-score is reported as 0.208.
With AUCUUUAACCCGAAAGGUC against STRC the seed-corrected z-score was -3.57.
UAACAUCUUGGAGCACUAC against CCDC54 showed a seed-corrected z-score of -0.239.
For UCAGUAGGCAUUGGAGCGG against CEBPA, the seed-corrected z-score was -0.0618.
Work on AGAUCUAAUAACAAUAAGC against EIF2S3 yielded a seed-corrected z-score of -2.28.
For UUUGUGACCAGCAAUCUGC against PLA2G2F, the seed-corrected z-score was -0.775.
With UGACAUGUCCUCAACAUCA against TMEM91 the seed-corrected z-score was -1.41.
In the case of ACAGCUAUUAAGAAGAAGU against PTGER3, the seed-corrected z-score is reported as -0.312.
In the case of UGGAUAAUCAGGAUGGUCC against AKR1C4, the seed-corrected z-score is reported as -0.343.
For UCUGUAACAUGCGGAGUUC against M1AP, the seed-corrected z-score was -0.631.
With UAAGUUUAUAGUUGGGAAC against RPS25P6 the seed-corrected z-score was -0.0501.
UAACCGUUCCCGCAAACAC against TFAP2E showed a seed-corrected z-score of -0.2.
Sequence UUCGUUGUCUCGAAGGGCU against TRAPPC2L has a seed-corrected z-score of -2.92.
Work on UCAGGUUCUUUGUCUGACC against IRS1 yielded a seed-corrected z-score of -1.53.
For UAAAGGGUUGUGGGAAAUG against LRRC30, the seed-corrected z-score was -1.26.
For AAAGAUUGAGGUGGUAUGC against YTHDF3, the seed-corrected z-score was -2.48.
Sequence AUAGGUACUACAUAUGAGC against DSC2 has a seed-corrected z-score of -0.323.
UCUGUCAUCUUUUUGGGUG against PSMD8 gave a seed-corrected z-score of -4.18.
UCUGUGAGGAAUGCUGUCC against RFT1 gave a seed-corrected z-score of -2.48.
UUACCUGCAGAAACCUUCU against MUC1 showed a seed-corrected z-score of -2.32.
UAUACUAUUGGUAAGUGCA against SND1-IT1 gave a seed-corrected z-score of -0.0514.
UGAGUCAUAAGAAGGGUCU against FLI1 gave a seed-corrected z-score of -6.98.
With UUUGAGUCCACCACGAAGC against MYH3 the seed-corrected z-score was -0.0465.
UCGUGUAAAACAACAUGCG against AGMO showed a seed-corrected z-score of -0.652.
With AAAGUGCCCAAAACGAUGG against ATP2B3 the seed-corrected z-score was 0.438.
Work on UAGUUCAUAAUCCAAGUCC against COL6A3 yielded a seed-corrected z-score of 0.0612.
UUUUGUUCGUCUCCGUUCC against AK4 showed a seed-corrected z-score of 0.42.
Sequence AAAACUUGCACCUUCGUGU against ARMC10 has a seed-corrected z-score of -0.114.
UCUUGAUACAGAUUCCAUC against RFX8 showed a seed-corrected z-score of 0.516.
Sequence UUUCACUCCACUGAAGUAC against CDKL1 has a seed-corrected z-score of -0.736.
Work on UACCUAUUUAGCAUAUUGG against GRIN2B yielded a seed-corrected z-score of 1.13.
In the case of UUUACGUCCAAAGUAGCAC against SEC23B, the seed-corrected z-score is reported as -0.0983.
Sequence UAUGUUGGUGCUCAUACUC against MED11 has a seed-corrected z-score of 0.678.
With UGUGAUGUUAGCAAUCUUC against TAS2R41 the seed-corrected z-score was -0.517.
UCUGUUGUUAGCACACGUC against NID1 showed a seed-corrected z-score of -0.891.
Work on AAAACUUCACCUUAUACUC against SDF4 yielded a seed-corrected z-score of -0.483.
In the case of UCUUGGAGUUCCGUCUUUG against FGF20, the seed-corrected z-score is reported as -0.184.
Sequence AGACUGAUGGUAGUGGUGG against PRRT1 has a seed-corrected z-score of -0.57.
In the case of UUGAAGACCAGGUAUUCCC against AGBL4, the seed-corrected z-score is reported as -0.596.
For UAAGAUGAGAGAGUGUCCA against TAS2R1, the seed-corrected z-score was 0.755.
In the case of UUGGAACAUAUUGGGAUCG against DDN, the seed-corrected z-score is reported as -0.0544.
In the case of UAUGCUAAGGUAGCAGUUG against RNF133, the seed-corrected z-score is reported as 0.16.
UUUGUGAUCUUGGUGAGGU against SHBG showed a seed-corrected z-score of -0.0288.
In the case of UGACGUAUAUCAAUGCUCC against RRAGC, the seed-corrected z-score is reported as -0.322.
With UCUUUAAGAAUUGCACAUC against NAAA the seed-corrected z-score was -0.571.
Sequence UACUAUGUCUUCAAGAUCC against CD99L2 has a seed-corrected z-score of 0.481.
With UCAGUUGCUUAUGAUAGUC against CCDC73 the seed-corrected z-score was -2.71.
UGAAGUACACCUUAAAGCC against SCN4A showed a seed-corrected z-score of 0.557.
Work on UAACUUCAAACCGAUUUCU against TRMU yielded a seed-corrected z-score of -0.389.
Work on UAAGCAACAGGAGCUCAGU against KRT6B yielded a seed-corrected z-score of 0.507.
With UUUGGGACAAGGCACAAGC against PRKCDBP the seed-corrected z-score was 0.468.
AAUUUUAUCACCCAGAAAC against FCGR2B gave a seed-corrected z-score of 0.134.
For AUAAUAUGAUUCCUAAUCC against FAM188A, the seed-corrected z-score was 0.685.
Work on UACGUUAAAAGGCAGGACA against CDKN2A yielded a seed-corrected z-score of -0.998.
UUAACCGAUAUAUCCAUGG against LRRTM4 showed a seed-corrected z-score of 0.0172.
For UUCUGGAUUAUAGUCAUCC against CWC22, the seed-corrected z-score was 0.478.
For UUUCGAAUUAACGCAACUG against HECTD1, the seed-corrected z-score was 0.00197.
UUCCUUCUCAGGAUAGUGG against IYD gave a seed-corrected z-score of 0.306.
With AUUGAGUAUCACGUCAUCC against TTLL4 the seed-corrected z-score was -2.43.
UCAUGUAUUGCUGGGUGGG against LETMD1 gave a seed-corrected z-score of -2.04.
With UGGGAGCAAAGCAUAGUCG against PNMA3 the seed-corrected z-score was -1.88.
UUUGGAGCUUGGGAAUUGC against ARHGAP27 showed a seed-corrected z-score of -0.993.
With UAUACUCGAAAUGUGGUUC against KIAA1586 the seed-corrected z-score was -0.337.
For UUCUCGAUCAUCCUGAUCU against BGN, the seed-corrected z-score was -3.
UACAGGGCAAUGAACAGGG against FGR showed a seed-corrected z-score of 0.274.
Work on UGUUCUAUAGGUAACACUC against ZNF559 yielded a seed-corrected z-score of -0.628.
With AAAAGCUCACGGAGAAUCC against LINC01433 the seed-corrected z-score was 1.28.
UCUAGUACUACAUUGGCUU against FLJ32255 showed a seed-corrected z-score of -1.66.
Work on AAAAGGACUAUGUACAGCC against SNRPB yielded a seed-corrected z-score of -3.37.
With UUUGUAACAUCAAUCAGAG against EXOC4 the seed-corrected z-score was 0.287.
AAUAGUUAUUUUGUUGAGC against C6orf52 showed a seed-corrected z-score of -0.622.
Work on UAAUUUCAGAGUAUGUCCG against PCDHAC2 yielded a seed-corrected z-score of -0.214.
Work on UUUAAGGGUAUUACGAGUG against GGPS1 yielded a seed-corrected z-score of 0.153.
UUGUGCACCACGAGCAUGG against B3GNT7 showed a seed-corrected z-score of -1.07.
Sequence AAUUAUUCGACUGACAUAG against RFC4 has a seed-corrected z-score of -2.19.

— PubChem BioAssay AID1159506 (National Center for Advancing Translational Sciences (NCATS), 2015)
